Screens from PubChem BioAssay.
This excerpt belongs to a sample that is enriched for hits.
Pf Dd2 growth: qHTS Primary assay for Inhibitors of Plasmodium falciparum Dd2 growth in vitro; P. falciparum Dd2 growth, SYBR Green, 72 h; Potency, µM (top dose mostly 28.9 µM), most hits filed as inhibitors; hit rate 4.3% among 120,000; AID 1347417, 2020; active = well fitted inhibition curve with a large enough effect; note: nearly all actives have a fitted effect of over 65% in size
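Readout: SYBR Green fluorescence, 485 nm excitation, 535 nm emission, after ~16 h lysis at 37C. Before that, Dd2-infected red cells (2.5% hematocrit) grew 72 h with compound, 29 uM top final concentration.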
Hits are given with their value; 0 = inactive; [ ] = dose if it differs, or a comment.

SMILES	Pf Dd2 growth
COCCn1c(=O)n([C@H]2CCCN(C(=O)CC(C)C)C2)c2ncccc21	0
Cc1cc(C)cc(Oc2coc3c(CN4CCN(C)CC4)c(O)ccc3c2=O)c1	0
CC(=O)Nc1ccc(-c2nnc3n2CCCC3)cc1	0
C=CCn1cc2c3c(cccc31)[C@H](CC(C)C)N[C@H](C(=O)NCc1ccc(OC)cc1)C2	0
CCN1CCN(C2(C(=O)N3CCC(OC)CC3)Cc3ccccc3C2)CC1	0
COc1ccccc1Nc1cnc2ccc(-c3ccccc3OC)nn12	0
O=C1Nc2ccc(-c3ccccc3F)cc2C(=O)N2CCN(C(=O)COc3ccccc3)C[C@H]12	0
COc1ccc(-c2nc3sc(CCNC(=O)Cc4ccc(Cl)cc4)c(C)n3n2)cc1	0
COCc1nc(C2CCCN(C(=O)c3ccc(OC)nc3OC)C2)no1 (stereo not drawn)	0
Cc1ccc2c(=O)c(C(=O)c3cccc(Cl)c3)cn(CC(=O)NCc3ccc(F)cc3)c2n1	0
COC[C@H]1CCCN1[C@@H]1[C@H](O)[C@H](CO)O[C@@H]1CNC(=O)Nc1cccc(Cl)c1	0
c1cncc(-c2nc(-c3ccc(OC4CNC4)cc3)no2)c1	5µM
COCCNC(=O)c1ccc2c(c1)N(C)C(CC(=O)N1CCCCC1)CO2 (stereo not drawn)	0
O=C1Nc2ccccc2CC12CCCN2Cc1cccnc1 (stereo not drawn)	0
Cc1nn2c(c1-c1ccccc1Oc1ccccc1)N(C(=O)Cc1ccc(O)cc1)CCC2	8.9µM
COCCNC(=O)[C@@H]1C[C@@H](O)CN1C1CCN(C(=O)c2ccccc2OC)CC1	0
NC1CCCCN(Cc2ccc(-c3ccn[nH]3)s2)C1 (stereo not drawn)	0
O=C(NC1CCCCCCC1)C1CCCN(c2cnn(Cc3ccccc3)c(=O)c2)C1 (stereo not drawn)	0
COc1nc2c(cc1CNC(=O)CC1CC1)C(=O)N(C1CCCC1)C2	0
CCC1Oc2ccc(NC(=O)c3ccccc3F)cc2CN(Cc2ccc3c(c2)OCO3)C1=O (stereo not drawn)	0
O=C(NCc1nnc2n1C(C(=O)NCc1ccc(F)cc1)CC2)C1CC1 (stereo not drawn)	0
O=C(c1cccs1)N1CC(c2noc(C3CCCN3CC3CC3)n2)C1 (stereo not drawn)	4µM
O=C(CCS(=O)(=O)c1cc(Br)cc2c1N(C(=O)C1CC1)CC2)Nc1ccc(F)cc1	3.98µM
O=C1NCCOCCN(C(=O)Cc2cccc(F)c2)[C@H]2CCC[C@@H]12	0
CC[C@H]1CN(C(=O)NC(C)C)CC[C@H]1CC(=O)NCc1cccc2ccccc12	0
SMILES	Pf Dd2 growth
Cc1cc(C(=O)NCC2(COc3cnccn3)C[C@@H](O)[C@@H](O)C2)no1 (stereo partly drawn)	0
COc1ccc(CNc2nccc(CCC(F)(F)F)n2)cc1OC	0
CC1=C[C@@H](CNC(=O)CCC(=O)O)[C@H](C(C)C)C[C@H]1CC(=O)NCc1ccccn1	0
CCOC(=O)C1(Cc2ccccc2C(F)(F)F)CCN(C(C)Cc2cccc(C)n2)CC1 (stereo not drawn)	12.6µM
CCCCc1nn(CC(=O)NC(CC)c2cccc(C)n2)c(=O)n1CC (stereo not drawn)	0
Cc1ccc(Cn2c(C3CCN(C(=O)c4cccc(Cl)c4)CC3)n[nH]c2=O)cc1	0
CCn1nccc1C(=O)N1CC(Oc2ccccc2-c2nc(CCOC)no2)C1	4.5µM
O=C(c1ccc(C(F)(F)F)cc1)N1CCn2c(nnc2-c2ccncc2)C1	0
COc1ccc(Cl)cc1NC(=O)CSc1nc2c([nH]c3ccccc32)c(=O)n1-c1ccccc1	4.5µM
CCCCN(CCCC)CCNC(=O)CN1C(=O)CSc2ccc(S(=O)(=O)N3CCCCC3)cc21	0
O=C(c1ccc(C(F)(F)F)cc1)N1CCn2c(nn(-c3ccncc3)c2=O)C1	0
COc1ccc(CN[C@@H]2CO[C@H](CNC(=O)CC(C)(C)C)[C@H]2O)cc1	0
CN(C)c1ccc(C(CNC(=O)COc2ccccc2)N2CCOCC2)cc1 (stereo not drawn)	0
O=C(c1ccccc1Cl)N1CCC2(C1)C(=O)N(CCc1ccccc1)c1ccccc12 (stereo not drawn)	0
CC(=O)N1CCOc2cc(S(=O)(=O)Nc3cccc(C(F)(F)F)c3)c(Cl)cc21	13µM
O=C(NCc1ccncc1)c1cc(C2CC2)nc2c1c(C1CCCN1)nn2-c1ccccc1 (stereo not drawn)	8.9µM
O=c1n(-c2ccc(F)cc2F)nc2n1CCN(Cc1ccc(C(F)(F)F)cc1)C2	0
O=C(c1ccccc1F)N1CCc2nc(C3CC3)nc(-c3ccc(Cl)cc3)c2C1	0
CN(Cc1ccccc1)C1CCOC2(CCN(C(=O)NC3CCCC3)CC2)C1 (stereo not drawn)	6.3µM
COc1cccc(C(=O)N2CCC3(CC2)N=C(c2cccc(Br)c2)NO3)c1	0
CCOC(=O)c1[nH]c(C)c(CCC(=O)N2CCN(c3ccc(Cl)cc3)CC2)c1C	3.5µM
